Only some compounds are listed: those with a hit (about 0.72% of all), similar ones and a draw of the others.
Eya2 inh – qHTS Assay for Inhibitors of the Phosphatase Activity of Eya2; Protein phosphatase EYA2 (Homo sapiens), O00167; recombinant Eya2, OMFP fluorescence dephosphorylation (OMFP is methylfluorescein phosphate); Potency, µM (series often up to 76.9 µM), without a hit: at the top dose activity, negative = inhibition, actives largely listed as inhibitors; 330,000 compounds, 0.006% hits; AID 488837, 2010; note: potency is the fitted concentration of half-maximal effect
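Eya2 (0.2 uM) preincubated 10 min at ambient with compound, then OMFP substrate added at 50 uM; 10 min reaction in 50 mM HEPES pH 7.5, 50 mM NaCl, 5 uM MgCl2, 0.05% BSA, 1 mM DTT. Fluorescence read at Ex 485/Em 525 nm.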
USP2a block – qHTS Assay for Inhibitors of Ubiquitin-specific Protease USP2a Using CHOP2 as the Reporter | Potency, µM (top dose mostly 38.3 µM), inactives show at the top dose activity change, negative = inhibition, usual class: inhibitors | 330,000 compounds, 0.01% hits | AID 463254, 2010 | Ubiquitin carboxyl-terminal hydrolase 2 (Homo sapiens), O75604 | USP2 core, Ub-CHOP2 coupled fluorogenic reporter, 485/531;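 note: potency is the fitted concentration of half-maximal effect; plate controls were DMSO wells for no effect and full inhibition by NEM control for full effect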
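USP2 core (10nM final) preincubated 30min RT with compound in 20mM Tris-HCl pH 8.0, 2mM CaCl2, 2mM beta-mercaptoethanol, 0.05% CHAPS; 25nM Ub-CHOP2 plus 25nM reporter substrate added, fluorescence (Ex485/Em531) read after 60min.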
CtBP-E1A blk – qHTS Assay for Inhibitors of the CtBP/E1A Interaction; CtBP / adenovirus E1A interaction (AlphaScreen); AlphaScreen GST-E1A/His-CtBP binding, 1536-well; hits give low values; activity change, % (no concentration beside the values); 340,000 compounds, 0.49% hits; in the data active = activity change below about -65%; inconclusive = mostly about -30% to -63%
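Protein mix (5X: 125 nM each GST-E1A, His-CtBP) was incubated with pinned compound 2 h at 37 deg C in dark, in 50 mM Tris pH 8.0 buffer with 300 mM NaCl. Glutathione donor and nickel acceptor beads followed; AlphaScreen signal read after 1 h.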
Six1-Eya2 inh – qHTS Assay for Inhibitors of the Six1/Eya2 Interaction; Homeobox protein SIX1 (Homo sapiens) + Protein phosphatase EYA2 (Homo sapiens), …; AlphaScreen GST-Six1/His-Eya2 binding, biochemical; hits give low values; activity change, % (concentration not given with the values); 360,000 compounds, 0.56% hits; in the data active = activity change below about -65%; inconclusive = mostly about -30% to -63%
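AlphaScreen with GST-Six1 and His-Eya2 (5X mix: 250 nM and 500 nM), glutathione donor and nickel acceptor beads; buffer 50 mM Tris pH 8.0, 300 mM NaCl, 1 mM TCEP; 1 h at 37 C in the dark.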
PI4K2A block – qHTS for small molecular inhibitors of PI4K2A | 420,000 compounds, 0.13% hits | purified PI4K2A, ADP-Glo luminescence, 1 h; hits give low values | activity change, negative = inhibition, % at 76.9 µM | Phosphatidylinositol 4-kinase type 2-alpha (Homo sapiens), Q9BTU6; in the data active = activity change below about -50%; inconclusive = mostly about -30% to -49%;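 note: -100% = wells without enzyme as full effect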
Target sequence (Q9BTU6 whole entry, looked up): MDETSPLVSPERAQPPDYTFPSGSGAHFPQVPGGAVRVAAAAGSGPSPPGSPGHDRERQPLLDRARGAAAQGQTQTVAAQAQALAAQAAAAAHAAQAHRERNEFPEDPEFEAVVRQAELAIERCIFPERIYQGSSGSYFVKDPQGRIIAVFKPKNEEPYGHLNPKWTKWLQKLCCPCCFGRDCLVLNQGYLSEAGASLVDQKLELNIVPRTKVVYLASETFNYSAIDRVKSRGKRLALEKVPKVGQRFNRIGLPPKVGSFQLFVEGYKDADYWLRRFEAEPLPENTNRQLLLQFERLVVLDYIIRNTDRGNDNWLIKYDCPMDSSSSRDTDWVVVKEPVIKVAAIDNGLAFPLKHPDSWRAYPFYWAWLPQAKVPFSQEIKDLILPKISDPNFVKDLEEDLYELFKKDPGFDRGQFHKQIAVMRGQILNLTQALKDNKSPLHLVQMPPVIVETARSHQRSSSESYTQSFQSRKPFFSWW
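In this quantitative HTS, ADP production by PI4K2A was quantified luminescently after 1 h at ambient temperature; 100 microM adenosine served as plate-quality control.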
RGS4 inh – Inhibitors of Regulator of G Protein Signaling (RGS) 4: qHTS. Regulator of G-protein signaling 4 (Homo sapiens), P49798. Transcreener GDP fluorescence polarization, RGS4-accelerated GTP hydrolysis. Potency, µM (series often up to 114 µM), without a hit: top-dose activity change, negative = inhibition, most hits filed as inhibitors. 390,000 compounds, 0.039% hits. AID 504845, 2011; note: potency is the fitted concentration of half-maximal effect; nearly all actives have a fitted effect of over 75% in size
Target sequence (P49798 whole entry, looked up): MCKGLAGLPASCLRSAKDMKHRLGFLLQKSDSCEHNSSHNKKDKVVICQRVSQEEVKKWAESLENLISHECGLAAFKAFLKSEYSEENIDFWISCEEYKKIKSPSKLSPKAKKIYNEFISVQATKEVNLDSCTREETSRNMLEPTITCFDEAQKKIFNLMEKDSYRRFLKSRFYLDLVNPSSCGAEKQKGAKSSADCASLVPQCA
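MLSMR compounds (23 nl, pin-transferred) preincubated 10 min at room temperature with a 500nM (2x) first reagent, then RGS4 at 900nM (2x) plus Transcreener GDP mix added; fluorescence polarization (620/688 nm) read before and after 90 min at 30 °C.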
* = called active by the depositor; ? = inconclusive; . = not tested or not shown; [ ] = remark or other dose. Unless noted, calls come from the whole dose curve; as a rule, active = well fitted curve in the direction sought with a large enough effect; inconclusive = small, poorly fitted or top-dose-only effect, or another doubt; inactive = no such curve, though single readings can be large; an effect the other way counts as inactive or inconclusive. Unless noted, % is set by controls: 0 for no effect and ±100 for the full control effect.

SMILES	Eya2 inh	USP2a block	CtBP-E1A blk	Six1-Eya2 inh	PI4K2A block	RGS4 inh
Cc1ccc(OCC(=O)N/N=C/c2cccc3cccnc23)cc1	-3.3%	-4.3%	-89.9*	-77.3*	-5.7	0.9%
O=C(CSc1cccc2cccnc12)Nc1cc(C(=O)O)cc(C(=O)O)c1	6.0%	-1.1%	-83.3*	?	0.2	0.8%
O=C1C(=O)c2ccc(-c3ccccc3)cc2-c2ccccc21	-7.2%	2.4%	?	?	-63.4*	-40.6%
COC(=O)N/N=C/c1ccc(OC(=O)/C=C/c2ccco2)cc1	17.7%	0.8%	-71.0*	?	-5.2	0.3%
Cc1ccc(CCNC(=O)CCCn2nc(C)c3c(C)n(-c4ccccc4)nc3c2=O)cc1	.	.	.	.	-1.2	0.7%
O=C(Nc1ccc2nc(-c3ccco3)c(-c3ccco3)nc2c1)NC1CC1	2.8%	1.4%	?	-68.2*	?	?
COc1ccc2cc3c(N)c(C(=O)NCc4ccco4)sc3nc2c1	-21.0%	8.7%	-12.6	-15.5	-56.8*	-30.5%
COc1cc(NC(=O)c2cc([N+](=O)[O-])ccc2NC(=O)CNCc2ccccn2)cc(OC)c1	4.2%	-2.5%	-83.9*	-91.0*	-0.1	?
O=C(Nc1cccc(C(F)(F)F)c1)c1ccc2nc(-c3ccco3)c(-c3ccco3)nc2c1	-0.1%	-5.5%	?	-76.8*	-52.9*	?
CCN(CC)c1ccc(N=Cc2ccccc2[N+](=O)[O-])cc1	13.2%	4.5%	15.9	-79.9*	-11.9	-137.9%
Oc1c(C(Nc2ccccn2)c2ccccn2)ccc2cccnc12 (stereo unspecified)	16.8%	-1.5%	-94.8*	-95.0*	4.2	4.7%[11.4 µM]
Cc1ccc2c(c1)-c1nc(-c3ccc4c(c3)NC(=O)CO4)cc(-c3ccc(F)cc3)c1CO2	.	.	.	.	3.0	-3.6%
CCCN(CCC)S(=O)(=O)c1ccc2c(c1)N(CC(=O)NCc1ccc(F)cc1Cl)C(=O)CS2	.	.	.	.	-0.9	-16.3%
CC(C)(C)c1ccc(-c2nnc(SCC(=O)Nc3ccc(S(=O)(=O)Nc4nccs4)cc3)n2Cc2ccco2)cc1	.	.	.	.	-56.3*	.
CCOc1ccc(C(=O)CCNC(Cc2cnc[nH]2)C(=O)O)cc1 (stereo unspecified)	8.2%	-5.2%	-65.6*	?	-5.7	-7.0%
Nc1ccc2c(c1)C(=O)C(=O)c1ccccc1-2	-5.4%	6.1%	?	?	?	?
Cc1ccc(NC(=O)CN2C(=O)N/C(=C/c3cc(C)n(-c4ccc(C(=O)O)cc4)c3C)C2=O)cc1	-1.5%	1.5%	-7.1	-17.3	-1.9	-45.6%
O=C1NCCCC1C(=O)N/N=C/c1ccc([N+](=O)[O-])cc1 (stereo unspecified)	?	0.5%	.	3.3	2.9	-9.0%
Oc1ccc(CNc2ccccc2)c2cccnc12	-1.0%	-0.8%	-93.6*	-89.3*	-12.3	-10.9%
COc1ccc2nc(-c3ccccn3)[nH]c2c1	-1.2%	-1.6%	-20.9	-23.7	-24.1	0.7%
COCCn1c(=NC(=O)c2ccc3c(c2)OCCO3)sc2cc(C(=O)OC)ccc21	.	.	.	.	-0.1	-2.0%
O=C(N/N=C/c1ccccc1O)C1SCCCS1	-0.6%	3.7%	-95.0*	-91.9*	-5.1	-6.6%
Cc1ccc(NC(=O)c2oc3ccc(S(=O)(=O)N4CCCCC4)cc3c2C)c(C)c1	.	.	.	.	0.0	-10.2%
Cc1ncc(CO)c(/C=N/Nc2ccc(C(F)(F)F)cn2)c1O	5.1%	0.6%	-95.5*	-75.3*	-7.1	?
O=C(Nc1nc(-c2ccccn2)cs1)Nc1ccc(F)cc1F	5.6%	-1.2%	?	?	-10.0	?
SMILES	Eya2 inh	USP2a block	CtBP-E1A blk	Six1-Eya2 inh	PI4K2A block	RGS4 inh
Cc1ccc(S(=O)(=O)N2[C@@H](c3ccccc3F)C(C(=O)O)=CC[C@H]2c2ccc(Cl)c(Cl)c2)cc1	?	11.2µM*	1.6	-3.7	2.0	5.2%
CCOC(=O)Nc1ccc2c(c1)C(=NO)c1ccccc1-2	.	.	-5.4	-14.4	17.8	-10.5%
O=C(CSc1nnc2[nH]c(=O)cc(-c3ccccc3)n12)Nc1cc(C(F)(F)F)ccc1Cl	.	.	.	.	-2.4	-14.2%
CCOc1ccc(CNC(=O)C2CCN(C(=O)N3CC(CC)Oc4ccccc43)CC2)cc1 (stereo unspecified)	.	.	.	.	-3.7	23.2%
CN(C)c1ccc(N=Nc2ccccc2C(=O)OCC(=O)N2CCCCCC2)cc1	-6.8%	-3.6%	-65.9*	-73.6*	-3.9	-20.8%
COc1ccc(-c2cc(C(F)(F)F)n3nc(C(=O)O)cc3n2)cc1OC	-1.6%[15.4 µM]	3.1%	?	-69.6*	-4.0	-52.9%
CCOc1cc(/C=N/NC(=O)CSc2cccc3cccnc23)ccc1O	0.4%	2.3%	-74.0*	-65.9*	-0.9	7.7%
N#C/C(N=Nc1ccccc1O)=N\Nc1ccccc1O	-28.4%	-11.6%	-82.2*	-69.6*	-14.1	?
CCC(C(=O)O)c1ccc(N2Cc3ccccc3C2=O)cc1 (stereo unspecified)	.	.	.	.	-5.4	.
O=C(C[n+]1ccccc1)N/N=C/c1cc(Br)ccc1O	11.0%	0.9%	0.0	-87.9*	4.2	-16.4%
COc1cc(/C=N/N2C(=O)CSC2=S)ccc1O	2.0%	0.2%	?	-23.4	-10.4	-23.0%
CN1/C(=C/C=C/c2n(C)c3cc([N+](=O)[O-])c([N+](=O)[O-])cc3[n+]2C)C(C)(C)c2ccccc21	.	.	?	?	-74.5*	.
Cc1ccnc(NC(c2ccccc2)c2ccc3cccnc3c2O)c1 (stereo unspecified)	.	.	-88.3*	-77.7*	-6.8	-38.0%
COc1cccc(C=Nc2ccc(N3CCOCC3)cc2)c1O	14.1%	3.3%	.	-1.5	-25.9	-1.2%
COc1cccc(NC(=O)CSc2ccc3nnc(-c4cccnc4)n3n2)c1	1.4%	0.3%	?	-23.4	-0.2	5.8%
O=[N+]([O-])c1cc([N+](=O)[O-])c2cccnc2c1Oc1ccccc1O	3.0%	-3.6%	?	-65.2*	-15.1	-25.8%
CCCCOc1ccc(C(=O)N/C(=C\c2ccc(Br)cc2)C(=O)NC2CCCCC2)cc1	.	.	.	.	-2.1	-9.6%
O=C(COc1cccc2cccnc12)N/N=C/c1cccn1-c1ccc(F)cc1	-2.4%	2.1%	-18.0	-25.6	2.2	-7.7%
COc1ccc(N=Nc2cc(-c3ccccc3)ccc2O)cc1	-0.2%	0.9%	-69.3*	?	-0.6	21.6%
NC(=O)CC[C@@H]1NC(=O)[C@H](Cc2ccccc2)NC(=O)[C@H](Cc2ccc(O)cc2)NC(=O)CCSSC[C@@H](C(=O)N2CCC[C@H]2C(=O)N[C@@H](CCCN=C(N)N)C(=O)NCC(N)=O)NC(=O)[C@H](CC(N)=O)NC1=O	.	.	.	.	6.2	.

Compound activity from PubChem BioAssay.
